pPAFAH FP inh = inhibitors of human plasma PAF acetylhydrolase (pPAFAH). recombinant pPAFAH, FP-rhodamine probe fluorescence polarization. inhibition, % at 3.39 µM. 330,000 tested, 1.5% active. AID 463082;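 active = inhibition above the mean inhibition across the screen plus 3 SD, cut at about 25% in these data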;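 also: inhibitors block binding of the rhodamine activity-based probe so polarization drops; 0% = enzyme with DMSO and 100% = wells lacking pPAFAH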
Target sequence (Q13093 whole entry, looked up): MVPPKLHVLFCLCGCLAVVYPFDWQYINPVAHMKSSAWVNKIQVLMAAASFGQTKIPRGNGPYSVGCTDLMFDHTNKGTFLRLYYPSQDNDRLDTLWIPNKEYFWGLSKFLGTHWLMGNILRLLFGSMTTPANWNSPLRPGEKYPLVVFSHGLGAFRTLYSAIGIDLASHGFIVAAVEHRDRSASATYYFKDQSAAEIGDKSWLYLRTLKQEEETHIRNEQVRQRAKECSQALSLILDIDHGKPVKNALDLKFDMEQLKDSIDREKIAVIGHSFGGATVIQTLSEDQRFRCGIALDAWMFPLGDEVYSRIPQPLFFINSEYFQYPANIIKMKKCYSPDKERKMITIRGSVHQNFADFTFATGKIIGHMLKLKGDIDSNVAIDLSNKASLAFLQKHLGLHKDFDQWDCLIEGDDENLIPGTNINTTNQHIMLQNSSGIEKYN
PP5 inh = blocks human protein phosphatase 5 activity | inhibition, % at 6.7 µM | AID 1987 | purified PP5c, OMFP substrate fluorescence | P53041 | 320,000 tested, 0.18% active;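 active = inhibition above the campaign's mean inhibition across all tested compounds plus 3 SD, cut at about 9.5% in these data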;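 also: 0% = DMSO only and 100% = 100 µM cantharidin control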
PAFAH1B2 inh = inhibitors of human PAFAH1B2 | 340,000 tested, 1.2% active | AID 492953 | recombinant PAFAH1B2, FP-rhodamine activity probe, fluorescence polarization | P68402 | inhibition, % at 3.39 µM;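 active = inhibition above the mean of all tested compounds plus 3 SD, cut at about 24% in these data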;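 also: 0% = enzyme with DMSO and 100% = wells lacking PAFAH1B2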
PAFAH1B3 inh = inhibitors of human PAFAH1B3. Q15102. recombinant PAFAH1B3, FP-rhodamine probe, fluorescence polarization. inhibition, % at 3.39 µM. 340,000 tested, 0.28% active. AID 492972;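 active = inhibition above the screen-wide average of all tested compounds plus 3 SD, cut at about 25% in these data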;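 also: 0% = enzyme with DMSO only and 100% = wells lacking PAFAH1B3 protein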
PAFAH2 FP inh = inhibitors of human PAFAH2; inhibition, % at 3.39 µM; Q99487; AID 492956; recombinant PAFAH2, FP-rhodamine activity probe, fluorescence polarization; 340,000 tested, 0.99% active;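 active = inhibition above the mean over all tested compounds plus 3 SD, cut at about 30% in these data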;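 also: inhibitors block probe labeling of enzyme so polarization drops; 0% = enzyme with DMSO and 100% = wells lacking PAFAH2 protein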
PP1 counter = counter-screen for PP5 inhibitors: inhibitors of human PP1-alpha; 320,000 tested, 0.9% active; AID 2235; P62136; purified PP1alpha, OMFP fluorescence; inhibition, % at 6.7 µM;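 active = inhibition above the mean inhibition of all tested compounds plus 3 SD, computed separately for each screening campaign, cut at about 15% in these data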
Active calls of the source: *; nt = not tested or not shown. An excerpt weighted towards active compounds, which were near 3.4% of everything screened.

SMILES	pPAFAH FP inh	PP5 inh	PAFAH1B2 inh	PAFAH1B3 inh	PAFAH2 FP inh	PP1 counter
O=C(Nc1cccc(Cl)c1)N1CCN2C(=O)c3ccccc3C12c1ccccc1 (configuration not stated)	-0.3	-0.3	24.9*	-2.9	-6.2	-0.3
CCOc1ccccc1C(=O)NCC(=O)NNC(=O)c1cccc(S(=O)(=O)Nc2ccc(OC)cc2)c1	26.4*	-4.4	4.6	6.6	4.0	-2.8
Cc1nc(N2CCN(C(=O)c3ccco3)CC2)nc2c1C(=O)CCC2	1.8	1.7	2.5	-1.6	2.0	-3.0
COc1cccc([C@@H]2CC=C(C(=O)O)[C@H](c3ccccc3F)N2S(=O)(=O)c2ccc(C)cc2)c1	0.9	-2.2	8.7	16.9	-8.8	-0.8
COc1ccc(Cn2c(O)c(C=Nc3ccccc3C(=O)O)c3ccccc3c2=O)cc1	26.6*	1.3	4.1	10.1	37.0*	7.0
O=C(NNC(=O)C1CCCC1)c1cc([N+](=O)[O-])cc([N+](=O)[O-])c1	6.5	0.4	1.9	14.0	7.7	-4.8
CC1=NN(c2nc(-c3ccc(F)cc3)cs2)C(=O)C1	30.3*	2.3	5.4	3.9	13.9	11.2
Cc1nnc(-c2cccc(Br)c2)c2cn(-c3ccccc3)nc12	24.6*	3.4	6.1	7.1	-6.0	-1.7
COc1ccccc1/C=C/C(=O)OCC(=O)NNC(=O)c1ccccc1	18.4	3.0	1.8	17.2	14.0	-2.8
O=C(CSc1nnc(COc2ccc(Cl)cc2)o1)NC1CC2CCC1C2 (configuration not stated)	9.7	4.0	24.2*	4.8	2.5	0.2
Cc1ccc(Cl)cc1NC(=S)N(Cc1ccccc1)Cc1cccnc1	5.5	0.0	2.5	2.6	-1.4	2.3
COc1cc(/C=C/C(=O)NC(=O)c2ccccc2O)ccc1OC(C)=O	2.7	1.4	9.6	13.9	1.5	3.7
Cc1ccc(C(=O)NN2CC(O)=C(c3nc(-c4cccc([N+](=O)[O-])c4)cs3)C2=N)cc1	10.4	3.2	4.6	3.2	4.3	17.4*
O=C(Nc1cccc(C(=O)N2CCCC2)c1)C1CCCCC1	nt	nt	1.7	7.1	8.8	nt
COc1ccc(CCNS(=O)(=O)c2c(C)[nH]c(C)c2C(=O)N2CCCCC2)cc1OC	0.6	1.2	3.5	4.9	7.0	-26.4
NC(=O)CCN(C(=O)c1cccc(S(=O)(=O)N2CCc3ccccc32)c1)c1ccccc1	-0.6	-0.9	27.2*	4.2	-3.0	-5.0
O=C(Cc1cccc2ccccc12)NN1C(=O)/C(=C\c2cccnc2)SC1=S	3.1	-0.2	2.8	0.2	-7.5	6.9
Cc1nn2c(=O)cc(COC(=O)c3c(F)cccc3Cl)nc2s1	-3.1	-0.8	1.6	0.2	-5.2	-3.0
Cc1nn(-c2ccccc2)c(C)c1NC(=O)COC(=O)c1ccc(Cl)c(N)c1	27.9*	1.0	3.3	7.5	27.1	0.9
O=C(O)CSc1ncnc2scc(-c3ccccc3)c12	2.0	-2.0	8.0	-3.6	4.2	-0.3
CCOc1ccc(NS(=O)(=O)c2ccc(C(=O)NCCCN3CCOCC3)cc2)cc1	31.2*	1.3	3.0	11.6	-4.5	-3.3
Nc1[nH]ncc1-c1ccc(F)cc1	29.8*	2.8	-0.7	-7.6	-1.8	1.6
CNC(=O)N(O)C1N(/N=C/c2cc(Br)ccc2O)C(=S)SC1(C)C (configuration not stated)	-1.2	5.7	1.6	-3.8	17.8	0.1
COc1ccccc1C(=O)NC(=O)COC(=O)c1ccc(Cl)cc1[N+](=O)[O-]	-3.7	1.5	-1.4	0.9	0.4	-3.7
Cc1nn(-c2ccccc2)c2c1CC(=O)Nc1ccccc1-2	nt	nt	31.1*	14.6	-3.6	nt
NCCCC[C@@H](C(=O)N1CCNCC1)n1cc([C@@H](N)CC(N)=O)nn1	1.0	0.3	7.6	-4.5	6.5	2.8
CCOc1ccc(NC(=O)CNC(=O)c2ccc(OC)cc2)cc1	3.8	1.8	2.7	5.3	-6.0	-6.4
CC(C)C(=O)COc1c2occc2cc2ccc(=O)oc12	-1.6	nt	10.2	8.7	4.2	nt
Cc1cc(Br)c(OCc2ccc(C(=O)N/N=C3\CC4CC=CC34)cc2)c(Br)c1 (configuration not stated)	5.9	2.9	-1.0	-2.4	-3.9	10.2
CN1C(=O)/C(=C/c2ccc(-c3ccccc3[N+](=O)[O-])o2)SC1=Nc1ccc(Cl)c(C(=O)O)c1	29.4*	3.0	16.2	23.2	31.2*	5.7

Bioassay records: PubChem, The Scripps Research Institute Molecular Screening Center
